Experimental data taken from PubChem BioAssay (Tox21).
Records with an inconclusive call do not appear. A call without a number means that no potency is given here. Values without a mark were called inactive. Activity calls are given as the source filed them. Calls come from the whole dose curve; as a rule, active = well fitted activation curve with a large enough effect in the repeat runs; inconclusive = weak or mixed curves; inactive = flat fitted curve, though single readings scatter.

Experiment: Caspase-3/7 induction in HepG2 cells by small molecules, qHTS assay (AID 1346978); note: nearly all actives have a fitted effect of over 15% in size
Settings: HepG2 caspase-3/7 activation, Caspase-Glo luminescence, 17 h; series mostly up to 92.4 µM
How it was run: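 Wild-type HepG2 cells, 2,000/well, settled 5 hr at 37 C and 5% CO2, then compound-treated for 17 hr; caspase-3/7 activity read by luminescent Caspase-Glo 3/7 after 30 min at room temperature.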
Potency is the fitted concentration of half-maximal effect.

Row | SMILES | Potency | caspase activation
1 | CCN(CCC#N)c1ccc(N=Nc2c(Cl)cc([N+](=O)[O-])cc2Cl)cc1 | inactive | 
2 | CCCCC(CC)COP(=O)(O)OCC(CC)CCCC (configuration not stated) | inactive | 
3 | C/C(=C(/OCCOc1ccc(Cl)cc1)c1ccc(Cl)cc1Cl)n1ccnc1 | inactive | 
4 | Oc1c(Cl)cc(Cl)c2cccnc12 | inactive | 
5 | O=C(OC[C@H]1O[C@@H](OC(=O)c2cc(O)c(O)c(OC(=O)c3cc(O)c(O)c(O)c3)c2)[C@H](OC(=O)c2cc(O)c(O)c(OC(=O)c3cc(O)c(O)c(O)c3)c2)[C@@H](OC(=O)c2cc(O)c(O)c(OC(=O)c3cc(O)c(O)c(O)c3)c2)[C@@H]1OC(=O)c1cc(O)c(O)c(OC(=O)c2cc(O)c(O)c(O)c2)c1)c1cc(O)c(O)c(OC(=O)c2cc(O)c(O)c(O)c2)c1 |  | -2.85% [at 19 µM]
6 | C/C=C(\C)C(=O)OCc1ccccc1 | inactive | 
7 | CC(C)(C)CC(C)(C)c1ccc(OCCOCC[N+](C)(C)Cc2ccccc2)cc1 | inactive | 
8 | O=CC=C(c1ccccc1)c1ccccc1 | inactive | 
9 | COc1cc(/C=C/C(=O)O[C@H]2CC[C@]34C[C@]35CC[C@]3(C)[C@@H]([C@H](C)CCC=C(C)C)CC[C@@]3(C)[C@@H]5CC[C@H]4C2(C)C)ccc1O | 15 µM (active) | 
10 | C[C@H]1[C@H]2CC[C@H]3[C@@H]4CC=C5C[C@@H](N(C)C)CC[C@]5(C)[C@H]4CC[C@]23CN1C | inactive | 
11 | CCc1oc2ccccc2c1C(=O)c1cc(Br)c(O)c(Br)c1 | inactive | 
12 | CC(C)=CCOc1ccc(/C=C/C(=O)c2ccc(OCC=C(C)C)cc2OCC(=O)O)cc1 | inactive | 
